Experimental data published in PubChem BioAssay (NCI).
The panel holds about 83,000 compounds, 20% with a hit somewhere; the sample as a whole holds those more often.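 The test compound was applied at a single concentration to cells in 96-well plates for 48 hours, and percent growth was recorded.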 Values without a mark were called inactive. Active and inactive are the calls of the source. The calls were made as follows: active = growth percent below 10; inactive = the rest.

How the values were obtained:
Assay in all cases: NCI-60 one-dose screen, 48 h (100 = growth as untreated, 0 = no growth, -100 = all killed)
Conditions in all cases: 10 µM unless noted
[1] = system: SR leukemia
[2] = system: RPMI-8226 leukemia
[3] = system: OVCAR-8 ovarian
[4] = system: OVCAR-5 ovarian
[5] = system: OVCAR-4 ovarian
[6] = system: SK-OV-3 ovarian
[7] = system: IGROV1 ovarian
[8] = system: OVCAR-3 ovarian
[9] = system: HS 578T breast
[10] = system: NCI/ADR-RES ovarian

Row | SMILES | growth [1] | growth [2] | growth [3] | growth [4] | growth [5] | growth [6] | growth [7] | growth [8] | growth [9] | growth [10]
1 | CN(C)c1ccc(C(=C2C=CC(=[N+](C)C)C=C2)c2ccc(N(C)C)cc2)cc1 | -14.3% (active) | -51.8% (active) | -44.8% (active) | -34.4% (active) | -18.5% (active) | -90.9% (active) | -37.2% (active) | -91.1% (active) | 1.62% (active) | -18.8% (active)
2 | CCOC(=O)/C(=C\c1ccc2ccccc2c1)P(=O)(OCC)OCC | -19.4% (active) | -25.3% (active) | 20.1% | 56.9% | 62% | 113% | 56% | 27.4% | 16.7% | 10.4%
3 | CC[n+]1ccc(Nc2ccc(NC(=O)c3ccc(Nc4cc[n+](CC)c5ccc([N+](=O)[O-])cc45)cc3)cc2)cc1 | 75.7% | 41.9% | 79% | 107% | 56.8% | 84.5% | 115% | 91.8% | 97% | 106%
4 | O=C1C=CC(=O)N1c1cc(Cl)c(Cl)cc1Cl | 81.5% | 99.8% | 102% | 117% | 98.8% | 91.6% | 93.7% | 111% | 137% | 104%
5 | CCC[CH2][Sn]1([CH2]CCC)[O]C2C(CO)OC(n3ccc(N)nc3=O)C2[O]1 (stereo not given) | -30.5% (active) | -28.7% (active) | -44.7% (active) | -41.9% (active) | -53% (active) | 28.2% | -23% (active) | -90.8% (active) | -12.4% (active) | 24.8%
6 | NC1=C(Br)C(=O)c2ncccc2C1=O | -27.8% (active) | 0.625% (active) | 10.3% | -49.4% (active) | -89.5% (active) | 34.9% | -5.9% (active) | -11.9% (active) | -13.1% (active) | 9.48% (active)
7 | c1ccc(-c2cccc(-c3ccccn3)n2)nc1 | 7.98% (active) | 20.8% | 12% | 59% | 33.3% | 7.86% (active) | 19.3% | 28.2% | 67% | 1.8% (active)
8 | CCCCCCCCCCCC1=NCCCN1CCCC | 57.6% | 93.4% | 101% | 93.4% | 101% | 102% | 105% | 104% | 112% | 96.8%
9 | CCOc1ccc(C(CN2CCOCC2)C(C)=O)cc1OC (stereo not given) | 65.2% | 62.3% | 96.3% | 99.1% | 98.2% | 99.4% | 113% | 88.3% | 97.7% | 107%
10 | Cc1cccc2c(N)c3ccccc3nc12 | 2.95% (active) | -15.4% (active) | -9.82% (active) | 7.56% (active) | 1.48% (active) | -3.15% (active) | -13.2% (active) | -17.3% (active) | 16.5% | -47.5% (active)
11 | Clc1ccc(-n2ncc3c(NCCCN4CCOCC4)ncnc32)cc1 | 88.9% | 93.7% | 100% | 92.2% | 102% | 93.1% | 103% | 105% | 91.5% | 86.8%
12 | Nc1ccc(C(=O)/C=C/c2ccccc2)cc1 | 46.9% | 43% | 102% | 113% | 105% | 110% | 90.4% | 75.2% | 106% | 101%
13 | Oc1c(Cl)cc(Cl)cc1C(c1cc(Cl)cc(Cl)c1O)C(Cl)(Cl)Cl | 9.73% (active) | -9.94% (active) | -0.45% (active) | 1.83% (active) | 20.4% | -16.7% (active) | -15.7% (active) | -7.63% (active) | -11.5% (active) | -15.7% (active)
14 | O=C(Nc1ccc(Cl)c(Cl)c1)Nc1ccccc1O | 87% | 18.8% | 67.1% | 98.7% | 67.1% | 89.2% | 72.7% | 79.6% | 106% | 63.8%
15 | COc1ccc2nc3cc(Cl)ccc3c(NCCCCCN3CCCCC3)c2c1 | -17.9% (active) | -27% (active) | -13.6% (active) | -27.1% (active) | -61% (active) | -15.2% (active) | 5.24% (active) | -21.8% (active) | 35.3% | -8.47% (active)
16 | Cc1nc(Sc2nc3ccc([N+](=O)[O-])cc3s2)sc1C | -13.2% (active) | 2.79% (active) | 19.5% | 34.8% | 36.4% | 39.4% | 32% | -2.8% (active) | 50% | 16.7%
17 | Cc1cc(C)c([I+]c2c(C)cc(C)cc2C)c(C)c1 | -49.1% (active) | -8.17% (active) | -60.3% (active) | -7.26% (active) | -44.8% (active) | -26.4% (active) | -47.6% (active) | -44.9% (active) | 20.5% | 78%
18 | CC1=CC(=NC(=O)CBr)C=C/C1=N\S(=O)(=O)c1ccccc1 | 58.3% | 84.5% | 66.6% | 122% | 50.6% | 91.7% | -3.37% (active) | 8.58% (active) | 89.1% | 89.4%
19 | O=[N+]([O-])c1cc(-c2ccccc2)c(O)c([N+](=O)[O-])c1 | 80.4% | 38.9% | 91.7% | 94.6% | 62.6% | 83% | 106% | 69.7% | 84.4% | 94.7%
20 | c1ccc(C2NCCNC2c2ccccc2)cc1 (stereo not given) | 98.1% | 108% | 101% | 99.3% | 116% | 113% | 102% | 113% | 104% | 109%
21 | Cc1cc(C)c(C#N)c(Sc2nc(C)c([N+](=O)[O-])c(C)c2C#N)n1 | 22.7% | 48.7% | 77.2% | 90.1% | 66.6% | 81.3% | 82.9% | 68.6% | 118% | 77.9%
22 | O=C(c1ccccc1)C(Br)C(Br)c1ccccc1 (stereo not given) | 31.4% | -3.12% (active) | 78.8% | 104% | 90.2% | 115% | -22.3% (active) | -10.9% (active) | 104% | 117%
23 | OC(CSc1ccccc1)CN1CCN(c2ccc(Cl)cc2)CC1 (stereo not given) | 86.6% | 81.4% | 99.6% | 102% | 92.1% | 110% | 114% | 121% | 115% | 89.1%
24 | O=C(c1ccccc1)C(Br)[N+](=O)[O-] (stereo not given) | 5.17% (active) | 75.9% | 83.9% | 96.4% | 104% | 79.9% | 103% | 101% | 91.3% | 101%
25 | Cc1nnc(N/N=C/c2ccc([N+](=O)[O-])o2)[nH]c1=O | 8.26% (active) | 42.1% | 21.1% | -2.06% (active) | 29.4% | 10.4% | 21% | -7.14% (active) | 22% | 8.65% (active)
26 | CCCN(CCC)C(=O)c1ccc(C)cc1 | 95% | 93.3% | 103% | 95.3% | 110% | 94.9% | 106% | 109% | 84.1% | 100%
27 | O=[N+]([O-])c1ccc(C2N(Cc3ccc(Cl)cc3)CCN2Cc2ccc(Cl)cc2)cc1 | 64.8% | 83.9% | 91% | 89.6% | 102% | 90.1% | 85.9% | 91.3% | 102% | 87.6%
28 | CN(C)c1ccc(C(C#N)(c2ccccc2)c2ccc(N(C)C)cc2)cc1 | 15.9% | 14.9% | 23.4% | 106% | 83.5% | 92.5% | 83% | 72.3% | 33.2% | 73.8%
29 | CC(=O)OC1CC2CCC1(C)C2(C)C (stereo not given) | 97.6% | 108% | 98.9% | 94.9% | 113% | 111% | 106% | 103% | 103% | 108%
